Results from PMC11062922 (Nature Chemical Biology, 2023).
Where two headings read alike, the source gives them in different places.

Assays:
ADCK3 = test system: ADCK3; design: species or system human, MV4-11 + K-562 + COLO205 + SK-N-BE2 + OVCAR-8; conditions: read-out: apparent Kd, n = 1
PIK3CD = test system: PIK3CD; design: species or system human, MV4-11 + K-562 + COLO205 + SK-N-BE2 + OVCAR-8; conditions: read-out: apparent Kd; compound concentrations:100 nM and 1000 nM (sheet 'Samples'); n = 1
TAOK1 = test system: TAOK1; design: species or system human, MV4-11 + K-562 + COLO205 + SK-N-BE2 + OVCAR-8; conditions: read-out: apparent Kd; compound concentrations:100 nM and 1000 nM (sheet 'Samples'); n = 1
BMPR2 = test system: BMPR2; design: species or system human, MV4-11 + K-562 + COLO205 + SK-N-BE2 + OVCAR-8; conditions: read-out: apparent Kd; compound concentrations: 100 nM and 1000 nM (sheet 'Samples'), CATDS: 0.122163431962668; n = 1
CSNK1A1 = test system: CSNK1A1; design: species or system human, MV4-11 + K-562 + COLO205 + SK-N-BE2 + OVCAR-8; conditions: read-out: apparent Kd; compound concentrations: 100 nM and 1000 nM (sheet 'Samples'), CATDS: 0.24698540566434601; n = 1
CSNK1D = test system: CSNK1D; design: species or system human, MV4-11 + K-562 + COLO205 + SK-N-BE2 + OVCAR-8; conditions: read-out: apparent Kd; compound concentrations: 100 nM and 1000 nM (sheet 'Samples'), CATDS: 0.25978966817559301; n = 1
CSNK1E = test system: CSNK1E; design: species or system human, MV4-11 + K-562 + COLO205 + SK-N-BE2 + OVCAR-8; conditions: read-out: apparent Kd; compound concentrations: 100 nM and 1000 nM (sheet 'Samples'), CATDS: 0.174355768455381; n = 1
PKN2 = test system: PKN2; design: species or system human, MV4-11 + K-562 + COLO205 + SK-N-BE2 + OVCAR-8; conditions: read-out: apparent Kd; compound concentrations: 100 nM and 1000 nM (sheet 'Samples'), CATDS: 0.12366746425094501; n = 1
AKT3 = test system: AKT3; design: species or system human, MV4-11 + K-562 + COLO205 + SK-N-BE2 + OVCAR-8; conditions: read-out: apparent Kd; compound concentrations: 100 nM and 1000 nM (sheet 'Samples'), CATDS: 0.239087060290751; n = 1
PIK3CB = test system: PIK3CB; design: species or system human, MV4-11 + K-562 + COLO205 + SK-N-BE2 + OVCAR-8; conditions: read-out: apparent Kd; compound concentrations: 100 nM and 1000 nM (sheet 'Samples'), CATDS: 0.78583542489200198; n = 1
GSK3A = test system: GSK3A; design: species or system human, MV4-11 + K-562 + COLO205 + SK-N-BE2 + OVCAR-8; conditions: read-out: apparent Kd; compound concentrations: 100 nM and 1000 nM (sheet 'Samples'), CATDS: 0.39261135326021201; n = 1
GSK3B = test system: GSK3B; design: species or system human, MV4-11 + K-562 + COLO205 + SK-N-BE2 + OVCAR-8; conditions: read-out: apparent Kd; compound concentrations: 100 nM and 1000 nM (sheet 'Samples'), CATDS: 0.34419414793352499; n = 1
IRAK3 = test system: IRAK3; design: species or system human, MV4-11 + K-562 + COLO205 + SK-N-BE2 + OVCAR-8; conditions: read-out: apparent Kd; compound concentrations: 100 nM and 1000 nM (sheet 'Samples'), CATDS: 0.24255292072304399; n = 1
LIMK1 = test system: LIMK1; design: species or system human, MV4-11 + K-562 + COLO205 + SK-N-BE2 + OVCAR-8; conditions: read-out: apparent Kd; compound concentrations: 100 nM and 1000 nM (sheet 'Samples'), CATDS: 0.14732071058877899; n = 1
NEK1 = test system: NEK1; design: species or system human, MV4-11 + K-562 + COLO205 + SK-N-BE2 + OVCAR-8; conditions: read-out: apparent Kd; compound concentrations: 100 nM and 1000 nM (sheet 'Samples'), CATDS: 0.13907038524561799; n = 1
NUAK2 = test system: NUAK2; design: species or system human, MV4-11 + K-562 + COLO205 + SK-N-BE2 + OVCAR-8; conditions: read-out: apparent Kd; compound concentrations: 100 nM and 1000 nM (sheet 'Samples'), CATDS: 0.15992761786182699; n = 1
Q6ZSR9 = Q6ZSR9 (human, UniProt Q6ZSR9); design: species or system MV4-11 + K-562 + COLO205 + SK-N-BE2 + OVCAR-8; conditions: read-out: apparent Kd; compound concentrations: 100 nM and 1000 nM (sheet 'Samples'), CATDS: 0.17489786753405201; n = 1
Chain of Q6ZSR9 (Q6ZSR9 whole entry, looked up): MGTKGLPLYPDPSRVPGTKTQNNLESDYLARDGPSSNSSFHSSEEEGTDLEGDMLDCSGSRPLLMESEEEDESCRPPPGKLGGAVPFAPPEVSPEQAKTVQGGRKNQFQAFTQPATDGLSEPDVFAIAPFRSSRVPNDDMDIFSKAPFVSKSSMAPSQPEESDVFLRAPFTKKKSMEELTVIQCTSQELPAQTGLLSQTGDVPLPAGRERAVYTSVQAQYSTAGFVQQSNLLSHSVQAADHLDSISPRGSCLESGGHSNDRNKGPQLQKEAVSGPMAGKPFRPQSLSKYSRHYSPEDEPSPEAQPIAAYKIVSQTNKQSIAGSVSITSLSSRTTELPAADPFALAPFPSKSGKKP

SMILES: COc1cc2ncn(-c3cc(OCC4CCCCC4)c(C(N)=O)s3)c2cc1OC [GSK204559A]
- potency estimated from few doses (ADCK3; compound concentrations:100 nM and 1000 nM (sheet 'Samples')): 1060 nM
- potency estimated from few doses (PIK3CD): 190 nM
- potency estimated from few doses (TAOK1): 1460 nM

SMILES: Cc1cc(C)c2c(n1)sc1c(N)ncnc12 [RO4241967-000]
- potency estimated from few doses (ADCK3; compound concentrations: 100 nM and 1000 nM (sheet 'Samples'), CATDS: 0.164080926877189): 987 nM
- potency estimated from few doses (BMPR2): 2210 nM
- potency estimated from few doses (CSNK1A1): 453 nM
- potency estimated from few doses (CSNK1D): 417 nM
- potency estimated from few doses (CSNK1E): 864 nM
- potency estimated from few doses (PKN2): 2120 nM

SMILES: Cc1c(Cn2ccn3c(=O)nc(N4CCOCC4)cc23)cccc1C(F)(F)F [GSK2336394A]
- potency estimated from few doses (ADCK3; compound concentrations: 100 nM and 1000 nM (sheet 'Samples'), CATDS: 0.28209603435573799): 575 nM
- potency estimated from few doses (AKT3): 1030 nM
- potency estimated from few doses (PIK3CB): 54.2 nM

SMILES: Cc1ccc(C)c(C2=C(c3cn(C)c4ccccc34)C(=O)NC2=O)c1 [RO0317699-000]
- potency estimated from few doses (ADCK3; compound concentrations: 100 nM and 1000 nM (sheet 'Samples'), CATDS: 0.28187952548436401): 629 nM
- potency estimated from few doses (GSK3A): 316 nM
- potency estimated from few doses (GSK3B): 404 nM

SMILES: COc1cc(Nc2nccc(N3CCC(NC(=O)Nc4cccc(C(C)=O)c4)C3)n2)cc(OC)c1OC (stereo not drawn) [GSK1379753A]
- potency estimated from few doses (ADCK3; compound concentrations: 100 nM and 1000 nM (sheet 'Samples'), CATDS: 0.16868464966378999): 1380 nM
- potency estimated from few doses (IRAK3): 726 nM
- potency estimated from few doses (LIMK1): 1850 nM
- potency estimated from few doses (NEK1): 2140 nM
- potency estimated from few doses (NUAK2): 1540 nM
- potency estimated from few doses (Q6ZSR9): 1280 nM
